Measurements taken from article PMC8159961, “Exploring protein hotspots by optimized fragment pharmacophores” (Nature Communications, 2021).
Values without a mark were called inactive. No rule for the calls is given here.

Experiments:
Assay in all cases: primary screen, binary call; higher = more effect of the substance
[1] = target: Factor Xa (bovine, UniProt P00743); set-up: screenings were carried out in duplicate in one independent experiment; conditions: 200 µM
Procedure: Protease inhibitory assays were performed in transparent microtiter plates in a final volume of 200 µL with the use of chromogenic substrates. The reaction rates in the absence and in the presence of the inhibitor were measured; screenings were carried out in duplicate in one independent experiment and Ki values were determined in triplicate in two independent experiments.

[2] = target: 5-HT6 receptor (human, UniProt P50406); set-up: hit call from the mean of at least two separate experiments; conditions: 10 µM
[3] = target: 5-HT7b receptor (human, UniProt P34969); set-up: hit call from the mean of at least two separate experiments; conditions: 10 µM
5-HT7b receptor, sequence (P34969 whole entry, looked up): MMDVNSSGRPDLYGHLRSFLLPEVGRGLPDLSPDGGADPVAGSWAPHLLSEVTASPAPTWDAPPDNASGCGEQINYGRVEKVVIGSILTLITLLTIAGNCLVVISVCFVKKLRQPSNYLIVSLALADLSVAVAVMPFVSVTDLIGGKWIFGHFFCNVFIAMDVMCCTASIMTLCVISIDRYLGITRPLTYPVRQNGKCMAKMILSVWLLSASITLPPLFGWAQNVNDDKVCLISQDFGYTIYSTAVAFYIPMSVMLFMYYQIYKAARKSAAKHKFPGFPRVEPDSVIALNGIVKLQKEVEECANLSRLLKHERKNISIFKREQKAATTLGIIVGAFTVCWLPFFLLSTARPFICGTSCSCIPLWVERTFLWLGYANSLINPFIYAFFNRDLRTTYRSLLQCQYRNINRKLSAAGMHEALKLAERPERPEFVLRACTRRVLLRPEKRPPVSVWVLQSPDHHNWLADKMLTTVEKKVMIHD

Factor Xa, sequence (P00743 41-180 limits assumed): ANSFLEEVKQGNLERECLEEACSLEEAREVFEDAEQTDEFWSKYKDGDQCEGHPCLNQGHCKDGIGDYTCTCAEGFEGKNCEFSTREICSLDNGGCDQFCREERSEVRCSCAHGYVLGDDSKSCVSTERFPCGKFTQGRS
Factor Xa, sequence (P00743 234-492 limits assumed): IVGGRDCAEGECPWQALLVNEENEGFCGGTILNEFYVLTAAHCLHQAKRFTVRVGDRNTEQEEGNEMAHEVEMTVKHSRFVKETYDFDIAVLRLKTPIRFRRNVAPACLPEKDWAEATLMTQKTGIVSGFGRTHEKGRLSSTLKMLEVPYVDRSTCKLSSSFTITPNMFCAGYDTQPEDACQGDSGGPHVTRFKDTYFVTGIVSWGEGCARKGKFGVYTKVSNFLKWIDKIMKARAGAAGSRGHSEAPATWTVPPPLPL
5-HT6 receptor, sequence (P50406 whole entry, looked up): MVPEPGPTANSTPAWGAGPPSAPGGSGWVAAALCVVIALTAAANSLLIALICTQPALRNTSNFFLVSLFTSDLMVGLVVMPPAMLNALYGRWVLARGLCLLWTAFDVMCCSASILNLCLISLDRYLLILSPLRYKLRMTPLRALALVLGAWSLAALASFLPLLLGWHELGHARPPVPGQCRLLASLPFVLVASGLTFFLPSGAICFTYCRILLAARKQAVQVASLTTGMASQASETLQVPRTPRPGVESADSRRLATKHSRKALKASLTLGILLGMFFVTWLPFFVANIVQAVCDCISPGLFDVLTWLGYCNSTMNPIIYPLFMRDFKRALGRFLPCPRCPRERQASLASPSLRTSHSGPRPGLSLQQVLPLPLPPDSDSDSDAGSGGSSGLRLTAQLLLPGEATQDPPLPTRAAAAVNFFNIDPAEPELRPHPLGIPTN

Row | Compound | Factor Xa [1] | 5-HT6 [2] | 5-HT7 [3]
1 | Cn1c(N)nc2ccccc21 | 1 (active) | 0 | 0
2 | c1cnc2c(c1)NCCC2 | 0 | 0 | 0
3 | Clc1ccc2nnnn2n1 | 0 | 0 | 0
4 | N[C@H]1c2ccccc2C[C@H]1CO | 0 | 0 | 0
5 | O=C(O)c1cccc(Nc2ncccn2)c1 | 0 | 1 (active) | 0
6 | CC(=O)c1sc(-c2ccc(O)cc2)nc1C | 1 (active) | 1 (active) | 0
7 | COc1ccccc1N1CCNCC1 | 0 | 1 (active) | 1 (active)
8 | O=C1CCN(c2ccccn2)CC1 | 0 | 0 | 0
9 | O=c1[nH]ncc2c1oc1ccccc12 | 0 | 0 | 0
10 | Oc1ccccc1N1CCCCC1 | 1 (active) | 1 (active) | 0
11 | O=C(O)CC1CCC(=O)N1 (stereo not drawn) | 0 | 0 | 0
12 | Oc1nnc(-c2ccccc2)o1 | 0 | 0 | 0
13 | O=C1CCN(c2ccncc2)CC1 | 0 | 0 | 0
14 | CS(=O)(=O)c1ccc(OC(F)(F)F)cc1 | 0 | 0 | 0
15 | Fc1ccc(CC2CCCNC2)cc1 (stereo not drawn) | 0 | 0 | 0
16 | CCN(CC)c1cccc(C)c1 | 0 | 0 | 0
17 | Cc1cc(-c2ccccc2)n[nH]1 | 0 | 0 | 0
18 | CS(=O)(=O)c1ccc(N2CCNCC2)cc1 | 0 | 0 | 0
19 | COc1ccc(CN2CCNCC2)cc1F | 0 | 0 | 0
20 | CC1(C)OC(=O)c2cc(Br)c(O)cc2O1 | 0 | 1 (active) | 0
21 | O=C1NC(=O)C2(CCc3ccccc32)N1 (stereo not drawn) | 0 | 0 | 0
22 | c1ccc(-c2ccncc2)cc1 | 0 | 0 | 0
23 | CCn1cnc2ccccc21 | 0 | 0 | 0

Row | Compound | Factor Xa [1] | 5-HT6 [2] | 5-HT7 [3]
24 | COc1ccccc1C1CCNCC1 | 0 | 1 (active) | 1 (active)
25 | C1=C[C@H]2O[C@@H]1c1ccccc12 | 0 | 0 | 0
26 | O=C(c1ccncc1)N1CCNCC1 | 0 | 0 | 0
27 | c1ccc2sc(N3CCNCC3)nc2c1 | 0 | 0 | 0
28 | N#CC1CCS(=O)(=O)C1 (stereo not drawn) | 0 | 0 | 0
29 | Nc1ccc(SC(F)F)cc1 | 0 | 0 | 0
30 | Cc1cnc(C(F)(F)F)cn1 | 0 | 0 | 0
31 | O=C(c1ccccc1F)N1CCNCC1 | 1 (active) | 0 | 0
32 | Cn1c(CO)nc2ccccc21 | 0 | 0 | 0
33 | CN(C)c1cc(CN)ccn1 | 0 | 0 | 0
34 | O=C(c1ccccc1)N1CCC(CO)CC1 | 0 | 0 | 0
35 | O=C(O)c1ccc(CN2CCOCC2)cc1 | 0 | 0 | 0
36 | O=C(O)C1CCCN(C(=O)N2CCCC2)C1 (stereo not drawn) | 0 | 0 | 0
37 | O=C1CNCCN1c1ccccc1 | 0 | 0 | 0
38 | CCc1nccn1CC(=O)O | 0 | 0 | 0
39 | CC1C(=O)NC(=O)N1c1ccc(Cl)cc1 (stereo not drawn) | 0 | 0 | 0
40 | COC(=O)c1c(C)nc(C2CC2)[nH]c1=O | 0 | 0 | 0
41 | Brc1ccc(-c2ccon2)cc1 | 0 | 0 | 0
42 | CN1CC(=O)NC1=O | 0 | 0 | 0
43 | COc1cccc(NC2=NCCCCC2)c1 | 0 | 0 | 0
44 | NCC1(c2ccccc2)CCOCC1 | 0 | 0 | 0
45 | O=C1CSC(Nc2ccc(F)cc2)=N1 | 0 | 0 | 0
46 | Cc1ccc(CCNc2ccccc2)cn1 | 0 | 0 | 0

Row | Compound | Factor Xa [1] | 5-HT6 [2] | 5-HT7 [3]
47 | Oc1cnc(-c2ccccc2)nc1 | 0 | 0 | 0
48 | Cc1ccc(C)n1Cc1ccccc1Cl | 0 | 0 | 0
49 | O=C1CCCc2occc21 | 0 | 0 | 0
50 | O=C(O)C1CCN(c2ncccn2)CC1 | 0 | 0 | 0
51 | O=c1ccc2c([nH]1)CCCC2 | 0 | 0 | 0
52 | CCc1ccc(NC2=NCCCS2)cc1 | 0 | 0 | 0
53 | O=C1NC2(CCCC2)Nc2ccccc21 | 0 | 0 | 0
54 | O=C(CN1CCNCC1)c1ccccc1 | 0 | 0 | 0
55 | CC(=O)c1ccc2c(c1)CCCN2 | 0 | 0 | 0
56 | N#Cc1ccc2ncsc2c1 | 0 | 0 | 0
57 | CCCN1C(=O)CC(=O)NC1=S | 0 | 0 | 0
58 | Fc1ccc2c(C3CCNCC3)c[nH]c2c1 | 0 | 1 (active) | 1 (active)
59 | O=C1CC(CSc2ccc(Cl)cc2)=NN1 | 0 | 0 | 0
60 | c1ccc(Nc2nncs2)cc1 | 1 (active) | 0 | 0
61 | Cc1nc(-c2ccccc2)cs1 | 0 | 1 (active) | 0
62 | NC1CCc2ccccc21 (stereo not drawn) | 0 | 0 | 0
63 | Oc1ccc(-n2cncn2)cc1 | 0 | 0 | 0
64 | O=C(Nc1ccccc1)C1CC1 | 0 | 0 | 0
65 | N#CCCN1CCc2ccccc21 | 0 | 0 | 0
66 | CC(=O)c1ccc2c(c1)CNCC2 | 0 | 0 | 0
67 | CC(CN)N1CCc2sccc2C1 (stereo not drawn) | 0 | 0 | 0
68 | Nc1ccc(-c2ccccc2)cc1C(=O)O | 0 | 0 | 0
69 | Cc1nccn1Cc1cccc(C#N)c1 | 0 | 0 | 0

Row | Compound | Factor Xa [1] | 5-HT6 [2] | 5-HT7 [3]
70 | Cc1cc(N)no1 | 0 | 0 | 0
71 | NC(=O)N1CCC(C(=O)O)CC1 | 0 | 0 | 0
72 | CS(=O)(=O)Nc1ccc(C(=O)O)cc1 | 0 | 0 | 0
73 | Cc1ccc(-c2ccc(O)cc2)cc1 | 0 | 0 | 0
74 | CC1CCc2sc(C(=O)O)cc2C1 (stereo not drawn) | 0 | 0 | 0
75 | NC(c1ccccc1)c1ccccc1 | 0 | 0 | 0
76 | O=C1NC(=O)/C(=C\c2cccs2)N1 | 1 (active) | 0 | 0
77 | O=C1CCC(=O)N(c2ccccc2)N1 | 0 | 0 | 0
78 | c1ccc2c(N3CCNCC3)ccnc2c1 | 0 | 1 (active) | 0
79 | COc1ccc(C2=CCNCC2)cc1 | 0 | 0 | 0
80 | N#Cc1ccc(C(=O)N2CCOCC2)cc1 | 0 | 0 | 0
81 | COc1ccccc1CC1CCNCC1.Cl | 1 (active) | 1 (active) | 1 (active)
82 | Oc1ccc(C2CCNCC2)cc1 | 0 | 0 | 0
83 | O=C(NC1CC1)c1ccccc1O | 0 | 0 | 0
84 | c1ccc2oc(C3CCCNC3)nc2c1 (stereo not drawn) | 0 | 0 | 0
85 | Cc1cc(C)c2c(=O)[nH]n(C)c2n1 | 0 | 0 | 0
86 | FC1(F)CNCC(F)(F)O1 | 0 | 0 | 0
87 | O=C(CN1CCCC1)c1ccccc1Cl | 0 | 0 | 0
88 | O=C(O)c1cnc(-c2ccccc2)s1 | 0 | 0 | 0
89 | Nc1nnc(-c2cccs2)[nH]1 | 0 | 1 (active) | 0
90 | O=c1[nH]c2c(s1)CCC2 | 0 | 0 | 0
91 | Cn1nc(C(F)(F)F)cc1O | 0 | 0 | 0
